# Laboratory results taken from PubChem BioAssay AID1159580 (chemical genetic matrix, 2015).
# Hit rate of the full screen: of about 5,500 compounds, about 2,000 (36%) were called active. About 18% were inconclusive and are not listed. The list shows a part of the results. Values without a mark were called inactive. No stated cut-off is given here; in the data, active means normalized growth mostly below about 0.91 (no sharp cut-off); inconclusive means no clear call, values can overlap the other calls; inactive means mostly above about 0.92.
# Assay: chemical genetic growth profiling, strain panel (AID 1159580);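 further: tested at 20 µM; growth read once vehicle control cultures reached saturation at 30 °C; 1 = growth at the plate median or of vehicle wells; lower values mean less growth of the strain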
# Details: S. cerevisiae deletion strains, growth OD
# [1] = locus YAL013W, strain DEP1, hits give low values
# [2] = locus YBR229C, strain ROT2, hits give low values
# [3] = locus YDL101C, strain DUN1, hits give low values
# [4] = locus YDR150W, strain NUM1, hits give low values
# [5] = locus YEL061C, strain CIN8, hits give low values
# [6] = locus YGR078C, strain PAC10, hits give low values
# [7] = locus YHR030C, strain SLT2, hits give low values
# [8] = locus YHR087W, strain rtc3, hits give low values
# [9] = locus YJR043C, strain POL32, hits give low values
# [10] = locus YJR075W, strain HOC1, hits give low values
# [11] = locus YKL190W, strain CNB1, hits give low values
# [12] = locus YLR039C, strain RIC1, hits give low values
# [13] = locus YLR058C, strain SHM2 (second series), hits give low values
# [14] = locus YLR085C, strain ARP6, hits give low values
# [15] = locus YLR262C, strain YPT6, hits give low values
# [16] = locus YML094W, strain GIM5, hits give low values
# [17] = locus YMR219W, strain ESC1, hits give low values
# [18] = locus YMR263W, strain SAP30, hits give low values
# [19] = locus YMR307W, strain GAS1, hits give low values
# [20] = locus YNL153C, strain GIM3, hits give low values
# [21] = locus YNL298W, strain CLA4 (second series), hits give low values
# [22] = locus YNL322C, strain KRE1, hits give low values
# [23] = locus YNR030W, strain Alg12, hits give low values
# [24] = locus YOL006C, strain TOP1, hits give low values
# [25] = locus YPL055C, strain LGE1, hits give low values
# [26] = locus YPL241C, strain CIN2, hits give low values
# [27] = locus YPR135W, strain CTF4, hits give low values
compound,measurement,setting,value
CCOC(=O)c1ccc(N2CCOCC2)c(N=Cc2cc(Cl)ccc2O)c1,normalized growth,[1],0.94
same,normalized growth,[2],0.901 (active)
same,normalized growth,[3],0.928
same,normalized growth,"locus YDL134C, strain PPH21, hits give low values",0.781 (active)
same,normalized growth,[4],0.91
same,normalized growth,[5],0.757 (active)
same,normalized growth,[6],0.892 (active)
same,normalized growth,[7],0.266 (active)
same,normalized growth,[8],0.915
same,normalized growth,[9],0.946
same,normalized growth,[10],0.855 (active)
same,normalized growth,[11],0.678 (active)
same,normalized growth,[12],0.434 (active)
same,normalized growth,[13],0.96
same,normalized growth,[14],0.508 (active)
same,normalized growth,[15],0.38 (active)
same,normalized growth,[16],0.822 (active)
same,normalized growth,[17],0.947
same,normalized growth,[18],0.917
same,normalized growth,[19],0.41 (active)
same,normalized growth,[20],0.951
same,normalized growth,[21],0.754 (active)
same,normalized growth,[22],0.99
same,normalized growth,[23],0.885 (active)
same,normalized growth,[24],0.323 (active)
same,normalized growth,[25],0.884
same,normalized growth,[26],0.908
same,normalized growth,[27],0.516 (active)
Cc1cc(N=C(N)N=C(N)N)no1,normalized growth,[1],1.01
same,normalized growth,[2],1.01
same,normalized growth,[3],1.02
same,normalized growth,[4],0.902
same,normalized growth,[5],1
same,normalized growth,[6],1.01
same,normalized growth,"locus YGR229C, strain SMI1, hits give low values",0.993
same,normalized growth,[7],1
same,normalized growth,[8],1.02
same,normalized growth,"locus YJL187C, strain SWE1, hits give low values",1
same,normalized growth,[9],0.998
same,normalized growth,[10],1
same,normalized growth,[11],1
same,normalized growth,[12],1.01
same,normalized growth,[13],1.01
same,normalized growth,[14],0.988
same,normalized growth,[15],1.01
same,normalized growth,[16],1.03
same,normalized growth,[17],1
same,normalized growth,[18],1
same,normalized growth,[19],0.969
same,normalized growth,"locus YNL128W, strain TEP1, hits give low values",1.02
same,normalized growth,[20],1
same,normalized growth,[21],1.02
same,normalized growth,[22],1
same,normalized growth,[23],1.01
same,normalized growth,[24],1.02
same,normalized growth,[25],0.964
same,normalized growth,[26],1.01
same,normalized growth,[27],1.07
